NPC1 promoter act = qHTS Assay for NPC1 Promoter Activators; Potency, µM (highest dose often 9.22 µM), for inactives: top-dose activation, actives largely listed as activators; Huh7 NPC1 promoter luciferase reporter, 24 h; actives 2.4% (n = 320,000); AID 485313, 2010; note: % of control where 0% means no effect; nearly all actives have a fitted effect of over 60% in size
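Huh7 reporter cells (NPC1 promoter driving luciferase) are dosed with compound for 24 h at 37 °C, 5% CO2; luciferase detection reagent is then added and luminescence measured after 10 min at ambient temperature.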
ELG1 repair inh = qHTS screen for small molecules that inhibit ELG1-dependent DNA repair in human embryonic kidney (HEK293T) cells expressing luciferase-tagged ELG1; HEK293T ELG1-luciferase reporter, luminescence, 16 h; DNA damage induced by 5-fluorouridine; Potency, µM (series often up to 46.1 µM), for inactives: at the highest dose activity change, negative = inhibition, usual class: inhibitors; actives 2.3% (n = 330,000); AID 504467, 2011; note: % is set by controls: 0 for no effect and ±100 for the full control effect; nearly all actives have a fitted effect of over 55% in size
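Cells (2,000 per well) received 5-fluorouridine plus test compound or DMSO and were incubated 16 hr at 37 °C, 5% CO2. Luciferase activity was read by luminescence 30 min after ONE-Glo addition; signal suppression marked inhibition of damage-induced ELG1 function.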
Rab9 prom act = qHTS Assay for Rab9 Promoter Activators. actives 2.8% (n = 320,000). Huh7 Rab9 promoter-luciferase reporter, luminescence, 24 h. AID 485297, 2010. Potency, µM (titrated, usually from 9.22 µM), for the others: top-dose activation, negative = inhibition, actives largely listed as activators; note: % of control where 0% means no effect; nearly all actives have a fitted effect of over 60% in size
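Promoter activation is measured as luciferase luminescence in Huh7 cells stably transfected with a Rab9 promoter–luciferase construct, following 24 h compound exposure at 37 °C and 10 min reagent incubation at ambient temperature.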
ELG1 genotox = qHTS screen for small molecules that induce genotoxicity in human embryonic kidney (HEK293T) cells expressing luciferase-tagged ELG1; HEK293T ELG1-luciferase reporter, luminescence, 16 h; Potency, µM (highest dose often 46 µM), for inactives: top-dose activity change, positive = activation, actives largely listed as activators; actives 1.3% (n = 330,000); note: % of control where 0% means no effect; nearly all actives have a fitted effect of over 60% in size
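Screening used a luciferase reporter fused to human ELG1 in HEK293T cells. Luminescence was read on a CCD plate imager after 16 hr exposure and 30 min ONE-Glo incubation.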
FLuc counter = qHTS profiling assay for firefly luciferase inhibitor/activator using purifed enzyme and Km concentrations of substrates (counterscreen for miR-21 project); purified FLuc, Km substrates, luminescence inhibition; Potency, µM (series often up to 57.5 µM), for the others: top-dose activity change, negative = inhibition, usual class: inhibitors; actives 6.9% (n = 360,000); AID 588342, 2011; Luciferin 4-monooxygenase (Photinus pyralis), P08659;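 note: plate controls were vehicle for no effect and reference inhibitor for full effect; nearly all actives have a fitted effect of over 55% in size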
Target sequence (P08659 whole entry, looked up): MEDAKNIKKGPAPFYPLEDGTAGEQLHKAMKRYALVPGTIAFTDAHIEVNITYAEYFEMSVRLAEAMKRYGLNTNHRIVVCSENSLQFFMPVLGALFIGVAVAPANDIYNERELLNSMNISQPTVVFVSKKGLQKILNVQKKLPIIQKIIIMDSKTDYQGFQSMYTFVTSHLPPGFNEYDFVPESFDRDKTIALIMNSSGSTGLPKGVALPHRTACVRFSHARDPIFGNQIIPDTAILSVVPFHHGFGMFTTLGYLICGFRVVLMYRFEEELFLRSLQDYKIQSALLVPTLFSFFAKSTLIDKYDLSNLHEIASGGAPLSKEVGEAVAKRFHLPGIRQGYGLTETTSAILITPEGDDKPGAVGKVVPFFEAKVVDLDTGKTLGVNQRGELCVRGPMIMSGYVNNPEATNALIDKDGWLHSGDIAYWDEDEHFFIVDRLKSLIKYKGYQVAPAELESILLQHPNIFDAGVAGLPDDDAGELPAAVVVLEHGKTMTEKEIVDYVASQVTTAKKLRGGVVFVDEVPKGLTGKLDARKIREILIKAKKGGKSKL
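Purified P. pyralis luciferase (10nM final) with 10uM D-luciferin and 10uM ATP (Km levels) in 50mM Tris acetate pH 7.5, 10mM Mg acetate, 0.01% Tween-20, 0.05% BSA; qHTS 6-point titration, ~60 µM downward; luminescence read.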
SMN2 splice up = qHTS Assay for Enhancers of SMN2 Splice Variant Expression; HEK293 SMN2-luciferase splicing reporter, luminescence, 30-36 h; AID 1458, 2008; actives 2.8% (n = 210,000); Potency, µM (series often up to 46.1 µM), without a hit: at the highest dose activity change, positive = activation, usual class: activators; note: % of control where 0% means no effect; nearly all actives have a fitted effect of over 55% in size
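HEK293 cells carry an SMN2 […]–luciferase reporter in which exon 7 inclusion puts luciferase in frame. Cells were plated 10-12 h before compound addition, then incubated 30-36 h at 37C. ONE-Glo luminescence was read; sodium butyrate at 4.5 mM final served as control.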
Active calls of the source: *; ? = inconclusive; nt = not tested or not shown; [ ] = dose if it differs, or a comment. A selection: hits, their analogues and other compounds. The true share with any hit is near 9.2%. Calls come from the whole dose curve; as a rule, active = well fitted curve in the direction sought with a large enough effect; inconclusive = small, poorly fitted or top-dose-only effect, or another doubt; inactive = no such curve, though single readings can be large; an effect the other way counts as inactive or inconclusive. Potency is the fitted concentration of half-maximal effect.

SMILES	NPC1 promoter act	ELG1 repair inh	Rab9 prom act	ELG1 genotox	FLuc counter	SMN2 splice up
O=C(C1CCN(c2nnc(N3CCCC3=O)s2)CC1)N1CCN(Cc2ccc3c(c2)OCO3)CC1	-7.5%	13µM*	-0.9%	0.6%	-0.8%	-28.3%
C[N+]1(Cc2ccccc2)CCC(C(=O)OCC2CCCC2)CC1 (stereo not drawn)	nt	nt	nt	nt	nt	-9.6%
COc1ccc(NC(=O)C2CCN(S(=O)(=O)c3cc(-c4noc(C)n4)ccc3C)CC2)cc1	nt	nt	nt	nt	-6.5%	nt
O=C(CSc1ccccc1)Nc1ccc(N2CCOCC2)c(F)c1	3.55µM*	?	3.16µM*	?	?	nt
Cc1cc(/C=C2/SC(=O)NC2=O)c(C)n1-c1ccc(N2CCOCC2)cc1	8.4%	?	-4.5%	-1.1%	-5.7%	-25.3%
CC(=O)Nc1cc(NC(C)=O)cc(C(=O)OCC(=O)c2ccc3c(c2)OCO3)c1	-2.5%	?	0.8%	29.4%	-2.8%	nt
O=C(CN1C(=O)S/C(=C/c2ccccn2)C1=O)N1CCOCC1	1.4%	?	2.6%	3.9%	-1.5%	nt
COc1ccccc1-c1nc(SCC(=O)c2ccc(Cl)cc2)n[nH]1	nt	nt	nt	nt	-4.1%	13.8%
O=C(NCCc1ccccc1)c1cccc([N+](=O)[O-])c1	25.1%	?	29.6%	?	?	11.2µM*
COC(=O)c1sc(N2C(=O)c3oc4ccc(C)cc4c(=O)c3C2c2ccc(O)c(OC)c2)nc1C (stereo not drawn)	nt	nt	nt	nt	-6.4%	-4.2%
Nc1nc(-c2cccs2)cs1	?	?	27.8%	3.6%	?	-12.5%[9.22 µM]
Cn1c(CC(=O)Nc2ccccc2F)nnc1SCC(=O)NC1=NCCS1	0.0%	3.6%	3.0%	1.0%	-1.8%	nt
COc1ccc(C)cc1NC(=S)NNC(=O)c1c(Br)cnn1C	4.7%	?	0.9%	-5.5%	26.9µM*	-9.5%
CN(C)c1ccc(-c2nc(N(C)Cc3ccco3)c3ccccc3n2)cc1	nt	nt	nt	nt	nt	10µM*
O=c1oc2ccccc2c(O)c1C=NCc1ccccn1	-9.7%	18.5%	-2.9%	-9.1%	?	4.1%
Cc1ccc(NC(=O)Nc2ccc3c(c2)OCO3)c(OC(F)F)c1	2µM*	?	3.55µM*	?	4.78µM*	nt
O=C(NCc1cccc(F)c1)c1ccc(-n2cnc3cccnc32)cc1	nt	nt	nt	nt	-6.2%	nt
O=C(Nc1ccc(S(=O)(=O)NCc2ccccc2)cc1)Nc1ccc2c(c1)OCO2	29.6%	3.0%	27.2%	?	21.3µM*	?
COc1ccc(/C=C/c2ccc3cccc(O)c3n2)c(OC)c1OC	3.16µM*	?	2.51µM*	23.1µM*	4.78µM*	nt
CCCc1cc(C(=O)Nc2nccs2)cs1	1.78µM*	?	1.26µM*	1.3µM*	1.9µM*	3.98µM*
Cc1ccc(N2CCN(C(=O)N3CCOCC3)CC2)cc1C	-1.4%	0.6%	-0.3%	0.6%	-0.6%	nt
Cc1cccc(OCC(=O)Nc2ccc(Cl)c(-c3nc4ccccc4[nH]3)c2)c1	nt	nt	nt	nt	-13.7%	nt
O=C(Nc1cccc(-c2csc(Nc3ccc(Cl)cc3)n2)c1)c1cccc(C(F)(F)F)c1	-7.7%	9.2µM*	-9.6%	-16.2%	-12.3%	nt
O=C(O)CCCN1C(=O)/C(=C/c2ccc(-c3nc4ccccc4s3)o2)SC1=S	10.5%	?	-1.3%	13.5%	-5.7%	17.8µM*
CCc1ccc(C(=O)NC(=S)Nc2ccc3c(c2)OCCO3)cc1	2.82µM*	?	3.98µM*	?	6.01µM*	11.2µM*
SMILES	NPC1 promoter act	ELG1 repair inh	Rab9 prom act	ELG1 genotox	FLuc counter	SMN2 splice up
Cc1nc2nc(-c3ccccc3)cc(=O)n2[nH]1	17.0%	?	17.0%	?	7.57µM*	?
O=C(Nc1cc2c(cc1C(=O)c1ccccc1Cl)OCCO2)c1ccc(Br)cc1	nt	nt	nt	nt	-8.5%	-1.5%
CCOc1cc(S(=O)(=O)n2c(C)nc3ccccc32)ccc1F	1.1%	-2.2%	-8.9%	-13.8%	-1.0%	-29.8%
COc1ccc(NC(=O)Cn2c(=O)n(C(C)C)c(=O)c3oc4ccccc4c32)cc1Cl	nt	nt	nt	nt	-0.2%	nt
COc1ccc([C@H]2CC(=O)C=C(c3cccc4c3sc3ccccc34)C2)cc1OC	2.4%	8.2µM*	-1.9%	0.1%	5.5%	nt
COc1ccc2c(=O)cc(-c3ccncc3)oc2c1OC	nt	nt	nt	nt	nt	1.4%[9.22 µM]
COc1ccc(NC(=O)/C(C#N)=C\c2ccc(N3CCOCC3)o2)cc1	?	?	?	9.1%	1.9µM*	nt
CCCCc1nn2c(=O)cc(COC(=O)CNC(=O)c3ccccc3C)nc2s1	nt	nt	nt	nt	-7.3%	nt
O=C(CCCc1ccccc1)Nc1cccc([N+](=O)[O-])c1	3.55µM*	?	?	?	?	nt
O=C(NCCSCc1ccco1)Nc1cc(Cl)cc(Cl)c1	-3.6%	-20.3%	-6.2%	-5.3%	26.9µM*	nt
Cc1cccc(NC(=O)c2ccc(S(=O)(=O)N(C)C)cc2)n1	22.4%	22.1%	18.3%	?	-11.2%	-2.1%
CCc1ccc(-n2nc3cc(C)c(NC(=O)c4ccccc4C)cc3n2)cc1	nt	nt	nt	nt	?	11.0%
CC(=O)c1ccc(N(CC(=O)NC2CCCC2)C(=O)CNC(=O)c2cccs2)cc1	-1.6%	8.2%	2.7%	-1.2%	-4.0%	nt
Cc1ccc(-c2c(C)sc(=NC(=O)c3ccco3)n2C)cc1	1.58µM*	?	2.51µM*	16.5%	0.953µM*	?
O=C(c1cc2cc(Br)ccc2o1)N1CCOCC1	12.8%	?	?	21.0%	21.3µM*	nt
Cc1ccc2[nH]c3c(=O)n(CC(=O)N4CCCC(C)C4)ncc3c2c1 (stereo not drawn)	nt	nt	nt	nt	-2.5%	nt
O=C(Nc1ccc2c(c1)CCC2)c1cc(F)cc(F)c1	2.51µM*	?	1.41µM*	?	3.01µM*	nt
Cc1ccc2nc(-c3ccc(SCC(=O)N4CCc5ccccc54)nc3)[nH]c2c1	3.55µM*	?	3.16µM*	0.4%	0.269µM*	11.2µM*
Cc1cccc(Cc2cnc(NC(=O)C3=NCCN3)s2)c1	0.5%	?	25.0%	-7.5%	-0.5%	18.4%
CC(=NC1CCCC1)c1c(C)[nH]n(-c2nc3ccccc3s2)c1=O	?	?	?	?	3.38µM*	?
COCCCNC(=O)c1cc2c(-c3cccc(OC)c3)nn(C)c2s1	-1.6%	11.6µM*	3.4%	-1.4%	-9.5%	-7.4%
CCN(CC)S(=O)(=O)c1ccc(C(=O)NC2CC(=O)N(c3ccc4c(c3)OCCO4)C2)cc1 (stereo not drawn)	nt	nt	nt	nt	-2.3%	nt
CCc1nn(CC(=O)N2CCN(c3cccc(Cl)c3)CC2)c(=O)c2cc3sccc3n12	nt	nt	nt	nt	-4.2%	4.0%
